A selection: hits, their analogues and other compounds. The true share with any hit is near 12%.
JMJD2A Tudor inh – inhibitors of human JMJD2A Tudor domain. O75164. AlphaScreen JMJD2A-Tudor / H3K4me3 peptide binding. 4.4% of 390,000 active. AID 504339. Potency, µM (doses to about 114 µM), inactives show at the highest dose activity change, negative = inhibition, hits mostly inhibitors; also: % is scaled to controls: 0 for no effect and ±100 for the full control effect; nearly all actives have a fitted effect of over 50% in size
BAZ2B block – blocks human BAZ2B; 4.4% of 360,000 active; Potency, µM (series often up to 114 µM), without a hit: top-dose activity change, negative = inhibition, most hits filed as inhibitors; AlphaScreen BAZ2B-H3K14Ac peptide displacement; also: % is scaled to controls: 0 for no effect and ±100 for the full control effect; nearly all actives have a fitted effect of over 60% in size
Target sequence (Q9UIF8 whole entry, looked up): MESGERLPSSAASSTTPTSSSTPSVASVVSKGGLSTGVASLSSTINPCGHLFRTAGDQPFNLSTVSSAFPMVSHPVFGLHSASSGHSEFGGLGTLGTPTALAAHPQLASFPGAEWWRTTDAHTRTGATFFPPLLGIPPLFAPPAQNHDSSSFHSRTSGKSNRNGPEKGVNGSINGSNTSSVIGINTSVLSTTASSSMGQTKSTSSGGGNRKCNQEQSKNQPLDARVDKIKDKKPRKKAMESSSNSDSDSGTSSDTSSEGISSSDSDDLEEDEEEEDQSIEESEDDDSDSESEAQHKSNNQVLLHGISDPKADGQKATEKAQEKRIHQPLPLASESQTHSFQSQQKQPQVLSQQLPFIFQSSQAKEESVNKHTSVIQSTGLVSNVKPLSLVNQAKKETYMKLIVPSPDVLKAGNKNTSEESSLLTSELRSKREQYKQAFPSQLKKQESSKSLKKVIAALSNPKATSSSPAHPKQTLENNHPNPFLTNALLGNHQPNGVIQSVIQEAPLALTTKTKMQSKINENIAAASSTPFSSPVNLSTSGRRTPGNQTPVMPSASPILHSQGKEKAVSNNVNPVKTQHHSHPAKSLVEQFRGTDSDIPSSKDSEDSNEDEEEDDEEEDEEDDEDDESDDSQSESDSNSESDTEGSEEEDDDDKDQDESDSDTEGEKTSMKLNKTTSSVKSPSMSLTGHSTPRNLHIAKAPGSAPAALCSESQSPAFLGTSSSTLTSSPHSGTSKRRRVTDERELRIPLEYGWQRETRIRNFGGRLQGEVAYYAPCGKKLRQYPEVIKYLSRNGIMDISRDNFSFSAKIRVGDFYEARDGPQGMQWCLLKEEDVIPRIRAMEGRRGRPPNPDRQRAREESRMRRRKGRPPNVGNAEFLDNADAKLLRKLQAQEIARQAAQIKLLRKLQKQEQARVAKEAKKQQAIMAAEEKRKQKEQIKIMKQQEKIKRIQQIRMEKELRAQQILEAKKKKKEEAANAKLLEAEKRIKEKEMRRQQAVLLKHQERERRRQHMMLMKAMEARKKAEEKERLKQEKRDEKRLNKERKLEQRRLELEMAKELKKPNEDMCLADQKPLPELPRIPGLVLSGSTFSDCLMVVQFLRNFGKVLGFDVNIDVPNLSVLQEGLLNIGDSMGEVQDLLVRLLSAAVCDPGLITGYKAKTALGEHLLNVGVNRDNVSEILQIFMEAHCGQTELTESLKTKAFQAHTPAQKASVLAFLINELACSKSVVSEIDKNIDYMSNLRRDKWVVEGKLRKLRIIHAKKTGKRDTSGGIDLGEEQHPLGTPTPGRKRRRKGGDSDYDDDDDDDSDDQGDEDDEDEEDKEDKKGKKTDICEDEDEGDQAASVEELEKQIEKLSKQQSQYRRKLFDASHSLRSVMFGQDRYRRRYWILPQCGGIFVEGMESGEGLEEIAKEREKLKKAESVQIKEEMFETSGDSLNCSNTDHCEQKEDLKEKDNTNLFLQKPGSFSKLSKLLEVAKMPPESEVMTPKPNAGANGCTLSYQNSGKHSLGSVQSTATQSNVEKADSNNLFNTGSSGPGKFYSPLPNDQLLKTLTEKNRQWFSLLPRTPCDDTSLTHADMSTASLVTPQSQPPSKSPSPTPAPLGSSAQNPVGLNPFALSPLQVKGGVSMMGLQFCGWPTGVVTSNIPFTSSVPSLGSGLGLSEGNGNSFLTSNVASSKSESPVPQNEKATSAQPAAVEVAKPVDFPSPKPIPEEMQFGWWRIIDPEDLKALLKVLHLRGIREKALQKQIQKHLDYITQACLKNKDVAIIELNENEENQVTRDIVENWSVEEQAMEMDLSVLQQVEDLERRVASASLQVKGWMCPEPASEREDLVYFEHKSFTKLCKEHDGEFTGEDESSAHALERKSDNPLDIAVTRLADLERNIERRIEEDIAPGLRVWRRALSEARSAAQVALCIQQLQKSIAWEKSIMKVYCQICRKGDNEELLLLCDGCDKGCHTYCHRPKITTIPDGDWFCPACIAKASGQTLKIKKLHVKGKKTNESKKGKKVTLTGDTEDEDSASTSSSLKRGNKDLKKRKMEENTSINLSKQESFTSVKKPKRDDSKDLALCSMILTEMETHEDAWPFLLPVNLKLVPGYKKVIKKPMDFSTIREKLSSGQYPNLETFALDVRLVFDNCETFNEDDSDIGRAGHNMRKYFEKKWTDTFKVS
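AlphaScreen displacement: compounds (up to 110uM) incubated 30 min at room temperature with a preformed 50 nM BAZ2B/50 nM biotinylated H3K14Ac peptide complex in PBS pH 7.4 with Tween-20. Donor and acceptor beads at 10 ug/mL final added, 20 min light-protected before reading.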
L3MBTL1 block – blocks human L3MBTL1; AlphaScreen L3MBTL1–H3K9me1 peptide binding; Potency, µM (series often up to 57.1 µM), for inactives: at the top dose activity, negative = inhibition, hits mostly inhibitors; 0.66% of 230,000 active; AID 485360; also: % is scaled to controls: 0 for no effect and ±100 for the full control effect; nearly all actives have a fitted effect of over 60% in size
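L3MBTL1 (50 nM) pre-complexed 30 min with biotinylated H3(1-15)K9me1 peptide (75 nM), then compounds added for 30 min at room temperature; AlphaScreen streptavidin donor/nickel chelate acceptor beads (10 ug/mL final) read after 30 min dark incubation.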
G9a block – inhibitors of human histone lysine methyltransferase G9a | Q96KQ7 | G9a H3K9 monomethylation, AlphaScreen, 2 h | Potency, µM (highest dose often 102 µM), inactives show top-dose activity, negative = inhibition, most hits filed as inhibitors | 8.8% of 350,000 active; also: % is scaled to controls: 0 for no effect and ±100 for the full control effect; nearly all actives have a fitted effect of over 75% in size
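G9a (20 nM) preincubated 15 min RT with compounds, then 500 nM biotinylated H3K9 peptide and 20 uM SAM added; 2 h RT reaction. Monomethyl-H3K9 product detected by AlphaScreen with anti-H3K9me1 antibody, streptavidin donor and anti-rabbit IgG acceptor beads.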
Sfp PPTase inh – Sfp phosphopantetheinyl transferase inhibition. Q9F4F7. Biochemical Sfp PPTase activity, qHTS. Potency, µM, for the others: largest response in the series, negative = inhibition, hits mostly inhibitors. 3.5% of 310,000 active. AID 1490;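 also: the enzyme is Sfp with the accession as filed and its product quenches rhodamine fluorescence; 0% = enzyme reaction without inhibitor and -100% = no enzyme wells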
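Step 1, compound plus 15 nM Sfp-PPTase, 15 min, room temperature. Step 2, add rhodamine-CoA (5 uM) and BHQ-2-YbbR (12.5 uM). Step 3, read 525/598 nm fluorescence at 0 and 30 min.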
HP1b chromo inh – blocks HP1-beta chromodomain binding to methylated histone tails | AID 540317 | Potency, µM (series often up to 114 µM), inactives show at the top dose activity change, negative = inhibition, hits mostly inhibitors | AlphaScreen HP1-beta / biotin-H3K9me3 peptide binding | P83916 | 0.56% of 390,000 active; also: nearly all actives have a fitted effect of over 70% in size
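Compound inhibition of the preformed complex between 50 nM HP1-beta and 50 nM biotinylated H3K9me3 peptide was read by AlphaScreen. Buffer was PBS pH 7.4 with 0.01% Tween-20. Incubations ran 30 min at room temperature, with 10 ug/mL donor/acceptor beads.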
* = called active by the depositor; ? = inconclusive; nt = no result given; [ ] = another dose, or the depositor's remark. Calls follow the shape of the dose curve; as a rule, active = well fitted curve in the direction sought with a large enough effect; inconclusive = small, poorly fitted or top-dose-only effect, or another doubt; inactive = no such curve, though single readings can be large; an effect the other way counts as inactive or inconclusive. Potency is read from the fitted curve at half-maximal effect.

SMILES | JMJD2A Tudor inh | BAZ2B block | L3MBTL1 block | G9a block | Sfp PPTase inh | HP1b chromo inh
Cc1ccc(-c2nn(-c3ccccc3)cc2CNCc2ccccc2)cc1 | 44% | -1% | 18% | nt | 18µM* | 131%
c1ccc(-c2cc(-c3ccccc3)c3c(n2)-c2ccccc2OC3)cc1 | 41% | -2% | nt | 26%[59 µM] | nt | 50%
CCN(CC)CCNC(=O)CN1C(=O)CSc2ccc(S(=O)(=O)N3CCOCC3)cc21 | -24% | 0% | nt | 6%[59 µM] | nt | 1%
COc1ccc(CNC2CCCc3ccccc32)c(OC)c1 (stereo not drawn) | 50µM* | 4% | -3% | nt | -19% | ?
CCN(c1ccccc1)S(=O)(=O)c1ccc(OC)c(NC(=O)Cc2ccc(F)cc2)c1 | 8% | 13% | -1% | 16%[12.7 µM] | nt | 36%
O=C1OC(c2ccccc2)/C(=C(/O)c2ccccc2)C1=O (stereo not drawn) | 35µM* | 0% | nt | -8%[12.7 µM] | -10% | 0%
O=C(CCl)Nc1nc(-c2ccco2)c(-c2ccco2)s1 | ? | 50µM* | -8% | 11µM* | 45µM* | ?
COc1cc(CNC2CCCCCCC2)cc(Cl)c1OC | -3% | 12% | 1% | 1% | 3% | 19%
FC(F)(F)c1ccc(C2[C@H]3CN(CC4CCCCC4)[C@H](c4ccccc4)C34CC2(c2ccccc2)C4)cc1 (stereo partly drawn) | nt | nt | nt | nt | -7% | nt
CCC1CC=CC2C1C(=O)N(Cc1ccccc1)C2c1ccc(OC)c(Cl)c1 (stereo not drawn) | 7% | nt | nt | nt | ? | 43%
CCN(CC)C(=O)c1[nH]cnc1C(=O)NCc1ccccc1 | -25% | nt | 11% | nt | nt | 30%
CC(C)c1ccc(O)c(NC(=S)NC(=O)c2ccc3c(c2)OCO3)c1 | ? | ? | nt | 13µM* | -22% | -11%
COc1cc(NC(=O)c2cccs2)c(C(=O)OCC(=O)NCc2ccco2)cc1OC | -22% | -7% | nt | -45%[12.7 µM] | ? | 15%
Cc1cc2c(n1-c1ccc(C(=O)O)cc1)CCCCC2 | nt | 13µM* | nt | 7.9µM* | -13% | nt
CCN1CCN(S(=O)(=O)c2ccc(Cl)c(C(=O)Nc3nnc(C)s3)c2)CC1 | -12% | -4% | -2% | -9% | nt | 10%
O=C1C(=O)N(CCO)C(c2cccc(F)c2)/C1=C(\O)c1ccc(Cl)cc1 (stereo not drawn) | -23% | ? | 2% | 9%[0.501 µM] | 18% | 33%
Cc1ccc(C(=O)CSC2=C(C#N)C(c3ccco3)C3=C(CC(C)(C)CC3=O)N2)cc1 (stereo not drawn) | ? | ? | nt | 40µM* | -28% | 2%
CS(=O)(=O)N1CCN(c2nc(-c3ccccc3)cs2)CC1 | -34% | ? | nt | -1%[59 µM] | -3% | -22%
CCC(C)C(=O)Nc1nc(C)c(-c2csc(Nc3cc(OC)ccc3OC)n2)s1 (stereo not drawn) | 50µM* | 50µM* | -12% | 22µM* | 6% | -17%
Cc1nc(N2CCOCC2)c2nc(-c3ccccc3)n(CCN3CCCCC3)c2n1 | nt | nt | nt | nt | 27% | nt
COc1cc(C)ccc1OCCCOc1cc(C)ccc1Cl | 68% | nt | nt | nt | nt | 107%
Cc1cc(C)c(S(=O)(=O)N2CCN(C(=O)c3ccc(-n4cncn4)c([N+](=O)[O-])c3)CC2)c(C)c1 | -34% | 1% | -14% | ? | nt | -4%
Cc1ccccc1NC(=O)CSc1nc2c(c(=O)n(C)c(=O)n2C)n1C | -7% | -14% | nt | 71µM* | 15% | 16%
COc1ccc(C#Cc2cnc(Cl)c3cncnc23)cc1OC | -30% | nt | nt | nt | nt | 29%
Cc1cc(C)n2nc(C(=O)OCC(=O)N(C)C3CCS(=O)(=O)C3)nc2n1 (stereo not drawn) | -7% | 13% | 0% | -2%[12.7 µM] | nt | 24%
CN(C)c1ccc(C(CNS(=O)(=O)c2ccc([N+](=O)[O-])cc2)N2CCCC2)cc1 (stereo not drawn) | 45µM* | 6% | -17% | 45µM* | nt | ?
Cc1ccc(C)c(NC(=S)NC(NC(=O)Cc2ccccc2)C(Cl)(Cl)Cl)c1 (stereo not drawn) | -9% | -7% | nt | -44%[12.7 µM] | -8% | -4%
